The text below walks through data of PubChem BioAssay.

The structures appear in SMILES notation. The source made the active and inactive calls. Unless noted, how the calls were made is not given here.

Test [1] can be described thus: compound effects on lung adenocarcinoma cell viability – A549, calcein-AM fluorescence, 48 h, basal, profiling panel (AID 1162). Further: test concentration not given here. To be noted: higher = more signal.
Test [2] can be described thus: compound effects on differentiated 3T3-L1 adipocyte viability – cell-based, 3T3-L1 adipocytes, calcein-AM fluorescence, 48 h, basal, profiling panel (AID 1163). Further: test concentration not given here. The settings on record: 3T3-L1 adipocytes viability, higher = more signal.
The nature of test [3]: compound effects on hepatocellular carcinoma cell viability – HepG2, calcein-AM fluorescence, 48 h, basal, profiling panel (AID 1164). Further: test concentration not given here. To be noted: higher = more signal.
Test [4] in a line: compound effects on multiple myeloma cell viability – MM1S, calcein-AM fluorescence, 48 h, basal, profiling panel (AID 1165).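 Further: viability of MM1S multiple myeloma cells under basal unstimulated conditions; test concentration not given here.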 The settings on record: higher = more signal.
Test [5] in a line: calcein-AM signal in unstimulated myeloma cells – cell-based, calcein-AM fluorescence, 48 h, PK04 Diversity Set, profiling panel (AID 1166).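 Further: cells grown under basal conditions without added stimulus; test concentration not given here.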 The settings on record: RPMI8226 myeloma viability, higher = more signal.
Test [6] is described as follows: JC-1 mitochondrial signal, unstimulated HepG2 cells – cell-based, JC-1 fluorescence, 24 h, 100 nL compound, profiling panel (AID 1167). Further: test concentration not given here. The settings on record: HepG2 mitochondrial potential, higher = more signal.
Test [7] in a line: JC-1 mitochondrial signal, unstimulated adipocytes – cell-based, JC-1 fluorescence, 3T3-L1 adipocytes, 24 h, 100 nL compound, profiling panel (AID 1168). Further: test concentration not given here. The settings on record: JC-1 mitochondrial fluorescence, higher = more signal, called active from +8 up or from −8 down.
The nature of test [8]: JC-1 mitochondrial signal, unstimulated myeloma cells – cell-based, JC-1 fluorescence, RPMI8226, 24 h, 100 nL compound, profiling panel (AID 1169). Further: test concentration not given here. To be noted: JC-1 mitochondrial potential fluorescence, higher = more signal.
The nature of test [9]: JC-1 mitochondrial signal, unstimulated MM1S myeloma – cell-based, JC-1 fluorescence, 24 h, 100 nL compound, profiling panel (AID 1170). Further: test concentration not given here. To be noted: MM1S mitochondrial potential, higher = more signal.
The nature of test [10]: resazurin metabolic signal in A549 cells – cell-based, resazurin fluorescence, 24 h, PK04 Diversity Set, profiling panel (AID 1171). Further: test concentration not given here. The settings on record: A549 viability, higher = more signal, called active from +8 up or from −8 down. On the technique in general: Alamar Blue is a resazurin reagent that responds to reducing activity.
A short description of test [11]: resazurin metabolic signal in HepG2 cells – cell-based, resazurin fluorescence, 24 h, PK04 Diversity Set, profiling panel (AID 1172). Further: test concentration not given here. The settings on record: HepG2 viability, higher = more signal.
Test [12] can be described thus: budding yeast growth changes without added modifier – OD600, strain BY4716, 24 h, basal condition, primary screen (AID 1173). The settings on record: S. cerevisiae BY4716 growth, OD600, 24 h; higher = more signal, called active from +8 up or from −8 down.
A short description of test [13]: viability profiling in MM1S myeloma cells – cell-based, resazurin fluorescence, basal, 24 h, PK04 Diversity Set, profiling panel (AID 1174). Further: test concentration not given here. To be noted: higher = more signal, called active from +8 up or from −8 down.
The target of test [14] is Dihydroorotate dehydrogenase (quinone), mitochondrial (Plasmodium falciparum (isolate 3D7)) (UniProt Q08210). Put plainly: inhibition of P. falciparum DHODH – biochemical, C-terminal His tag, absorbance 600 nm, primary screen (AID 1175).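 Further: recombinant parasite enzyme with a five histidine tag at its C terminus; test concentration not given here.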 The settings on record: PfDHODH enzyme, DCIP absorbance 600 nm; higher = more signal, called active from +8 up or from −8 down.
Sequence of Dihydroorotate dehydrogenase (quinone), mitochondrial (Plasmodium falciparum (isolate 3D7)) (Q08210 whole entry, looked up): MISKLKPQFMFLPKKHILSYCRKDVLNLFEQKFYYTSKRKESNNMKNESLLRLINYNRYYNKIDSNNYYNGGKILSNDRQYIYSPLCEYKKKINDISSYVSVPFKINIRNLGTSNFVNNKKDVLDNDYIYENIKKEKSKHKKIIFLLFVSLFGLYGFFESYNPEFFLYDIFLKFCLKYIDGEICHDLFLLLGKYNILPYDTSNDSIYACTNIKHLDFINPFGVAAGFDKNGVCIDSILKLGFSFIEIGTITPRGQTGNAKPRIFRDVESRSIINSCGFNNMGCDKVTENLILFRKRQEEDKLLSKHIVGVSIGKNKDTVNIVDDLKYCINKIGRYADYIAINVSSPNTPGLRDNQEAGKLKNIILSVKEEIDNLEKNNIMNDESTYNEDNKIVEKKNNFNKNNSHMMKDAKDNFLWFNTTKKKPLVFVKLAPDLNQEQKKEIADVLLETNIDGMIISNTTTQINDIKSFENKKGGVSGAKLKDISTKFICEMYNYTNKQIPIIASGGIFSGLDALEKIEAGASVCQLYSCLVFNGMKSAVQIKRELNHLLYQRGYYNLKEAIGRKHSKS
Test [15] in a line: inhibition of PAO1 biofilm formation – strain PAO1, LB-PBS medium, absorbance 600 nm, primary screen (AID 1176). Further: test concentration not given here. The settings on record: P. aeruginosa PAO1 growth/biofilm, A600, 12 h; higher = more signal.
Test [16] can be described thus: growth modulation of vineyard yeast isolate – strain RM11-1a, OD600, basal, 24 h, primary screen (AID 1177).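 Further: cultures grown under basal conditions with no added stressor; test concentration not given here.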 To be noted: S. cerevisiae RM11-1a growth, OD600, 24 h; higher = more signal, called active from +8 up or from −8 down.
Test [17] in a line: growth of efflux-deficient E. coli DRC39 – strain DRC39, OD650, 24 h, E. coli filamentation inducers, primary screen (AID 1178).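 Further: growth measured as culture turbidity by optical density at 650 nm; test concentration not given here.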 The settings on record: E. coli DRC39 acrAB, higher = more signal, called active from +8 up or from −8 down.
Test [18] can be described thus: growth of efflux-deficient E. coli DRC39 – strain DRC39, OD650, 48 h, E. coli filamentation inducers, primary screen (AID 1179).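 Further: screen aims at cell division blockers that make cells filament.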 The settings on record: E. coli DRC39 delta-acrAB growth, higher = more signal, called active from +8 up or from −8 down.
Test [19] is described as follows: viability profiling in RPMI8226 myeloma cells – cell-based, resazurin fluorescence, basal, 24 h, PK04 Diversity Set, profiling panel (AID 1180).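 Further: RPMI8826 multiple myeloma cell line at 5000 cells per well; test concentration not given here.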 The settings on record: higher = more signal.
Test [20] has as its target E3 ubiquitin-protein ligase XIAP (Homo sapiens) (UniProt P98170). Put plainly: small molecules binding XIAP protein – biophysical, small-molecule microarray, fluorescence 635 nm, primary screen (AID 1181).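 Further: score merges 667 nm emission and signal to noise over triplicate slides.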 The settings on record: higher = more signal.

Sequence of E3 ubiquitin-protein ligase XIAP (Homo sapiens) (P98170 whole entry, looked up): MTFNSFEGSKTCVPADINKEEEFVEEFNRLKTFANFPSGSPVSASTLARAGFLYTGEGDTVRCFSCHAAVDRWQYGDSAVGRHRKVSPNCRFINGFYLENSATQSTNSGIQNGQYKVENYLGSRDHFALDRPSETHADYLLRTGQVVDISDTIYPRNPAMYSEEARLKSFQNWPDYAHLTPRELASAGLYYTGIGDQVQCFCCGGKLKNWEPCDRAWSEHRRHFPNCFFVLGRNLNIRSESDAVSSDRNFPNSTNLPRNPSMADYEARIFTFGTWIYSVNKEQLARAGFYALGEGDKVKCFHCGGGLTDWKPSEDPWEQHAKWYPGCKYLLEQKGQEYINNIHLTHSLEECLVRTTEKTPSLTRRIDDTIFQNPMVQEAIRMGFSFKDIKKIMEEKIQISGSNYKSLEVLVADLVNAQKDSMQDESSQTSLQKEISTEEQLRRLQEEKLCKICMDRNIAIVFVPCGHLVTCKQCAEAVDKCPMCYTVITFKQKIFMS

Turning to `CCOC(=O)NN=C1C[C@@H](O)[C@@H](O)[C@@H]2[C@@H]3C(=O)N(C[C@@H]4CCCO4)C(=O)[C@@H]3CC[C@H]12`, the z-score in test [1] is -0.0295; in [2], 0.127; in test [3], -1.17; in test [4] it was -0.0085; in [5], 0.121; in [6], -0.686. The z-score in test [7] was -0.408 (inactive); in test [8], -0.38; in test [9], -0.229; in test [10] it was 0.159 (inactive); in test [11], 0.0254; in [12] it was 0.197 (inactive). For the same compound, the z-score in test [13] is -0.841 (inactive); in test [15] it was -0.495 (inactive); in test [16] it was -0.396 (inactive); in test [17] it was 0.213 (inactive); in test [18], 0.626 (inactive); in test [19], -0.248. The composite z-score is -1.36 (inactive) in [14] and -0.02 in test [20].
`CC(C)[C@@H](OCc1ccccc1)[C@H](C)C=NOC[C@@H](O)[C@H]1O[C@@H]2OC(C)(C)O[C@@H]2[C@H]1O`: the z-score in [1] was -0.205; in test [2], -0.132; in test [3], -0.292; in [4] it was 0.592; in test [5], 0.322; in test [6], -0.719. The z-score in test [7] is -1.58 (inactive); in test [8], 0.13; in test [9], 0.461; in test [10] it was -0.665 (inactive); in test [11], -0.752; in [12] it was -0.848 (inactive). The z-score in test [13] is -0.587 (inactive); in [15] it was 0.241 (inactive); in test [16], 1.28 (inactive); in [17], 0.0024 (inactive); in [18] it was -1.79 (inactive); in test [19] it was -0.766. For the same compound, the composite z-score in test [14] was 0.188 (inactive); in test [20] it was 0.191.
Regarding `COC(=O)[C@@H]1CC[C@H](C)[C@@H](c2ccc(Br)cc2)N1C[C@@H](O)CN=[N+]=[N-]`, the z-score was -0.618 in test [1]; 0.379 in test [2]; -0.494 in test [3]; -0.682 in test [4]; -1.4 in [5]; 0.462 in test [6]. Besides, the z-score is 0.866 (inactive) in test [7]; 0.65 in test [8]; -0.553 in [9]; 0.0136 (inactive) in test [10]; -0.36 in test [11]; -11.9 (active) in test [12]. Besides, the z-score is 0.506 (inactive) in test [13]; 0.733 (inactive) in test [15]; -0.492 (inactive) in [16]; -1.47 (inactive) in [17]; -2.14 (inactive) in [18]; -0.0718 in test [19]. In addition, the composite z-score in test [14] was -3.04 (inactive); in test [20], -0.0118.
In the case of `CCOC(=O)[C@H](CC(C)C)NC(=O)CCC1CC(OC(=O)NCCc2ccc(F)cc2)CC2(CCCC(COC(=O)NCCCN3CCCC3=O)O2)O1` (stereo not given in full), the z-score is 0.332 in test [1]; -1.03 in [2]; 0.0317 in test [3]; -0.528 in test [4]; -1.8 in test [5]; -0.556 in test [6]. Also, the z-score in test [7] is -0.139 (inactive); in test [8], -0.912; in test [9], 0.131; in test [10], 0.601 (inactive); in test [11] it was 0.653; in test [12], -0.796 (inactive). Besides, the z-score in [13] is 0.469 (inactive); in test [15], 0.909 (inactive); in test [16], -0.129 (inactive); in test [17], 0.698 (inactive); in test [18], -0.405 (inactive); in test [19], 1.32. In addition, the results for the composite z-score in test [14] and in [20] were 0.0102 (inactive) and -0.179, respectively.
`Cc1cc2c(nc1C)CCCCN2CC(O)CN1CCCc2nc(-c3ccc(Br)cc3)ccc21` (stereo not given): the z-score in test [1] was 1.54; in test [2] it was -0.829; in test [3], 1.62; in test [4], 0.322; in [5] it was -0.697; in test [6], -0.814. Besides, the z-score in test [7] is -0.16 (inactive); in test [8] it was 0.357; in test [9], -0.536; in test [10], -0.379 (inactive); in [11], -0.225; in [12] it was -0.849 (inactive). The z-score in [13] was -1.51 (inactive); in [15], 0.38 (inactive); in test [16], 0.919 (inactive); in [17] it was 0.608 (inactive); in test [18], 0.348 (inactive); in [19], -1.48. Besides, the composite z-score in [14] is 0.667 (inactive); in test [20], 0.131.
As to `CCOC(=O)CCN1C(=O)[C@H]2[C@H]3[C@H](O)[C@H](O)CC(=NO[C@@H]4O[C@H](CO)[C@@H](O)[C@H](O)[C@H]4O)[C@@H]3CC[C@H]2C1=O`, the z-score in [1] was 0.816; in test [2] it was -0.0641; in test [3], 1.19; in test [4] it was -0.269; in test [5], 0.238; in [6], -0.0782. In addition, the z-score in test [7] was -0.0421 (inactive); in test [8], 0.577; in [9] it was -1.45; in test [10], -0.765 (inactive); in test [11], -0.901; in test [12], -1.4 (inactive). The z-score in test [13] is -0.481 (inactive); in test [15] it was 0.48 (inactive); in test [16] it was -0.445 (inactive); in test [17] it was 0.225 (inactive); in test [18] it was 0.79 (inactive); in [19] it was -0.634. Moreover, the composite z-score in [14] was -0.451 (inactive); in test [20], -0.0125.
For `CC(C)[C@@H](OCc1ccccc1)[C@H](C)C=NO[C@@H](C)c1cn([C@H](CO)Cc2ccccc2)nn1`, the z-score was 0.0751 in test [1]; 0.143 in test [2]; -0.112 in test [3]; -0.265 in test [4]; 0.0853 in [5]; -0.944 in [6]. In addition, the z-score in test [7] is -1.54 (inactive); in test [8] it was 0.362; in [9], -0.318; in [10], -0.877 (inactive); in test [11], -1.07; in [12], -2.35 (inactive). The z-score in [13] was -0.883 (inactive); in [15], 0.241 (inactive); in test [16] it was -0.0022 (inactive); in test [17] it was 0.805 (inactive); in test [18] it was 0.633 (inactive); in test [19] it was -1.63. Also, the composite z-score in [14] was -0.984 (inactive); in [20], 0.0374.
Consider `CC1(C)O[C@H]2OC([C@H](O)CON3C(=O)c4ccccc4C3=O)[C@H](O)[C@H]2O1` (stereo not given in full), for which the z-score in test [1] is 0.23; in test [2] it was 0.0217; in [3], 0.0029; in [4], -0.963; in test [5], -0.486; in test [6], -0.249. Further, the z-score in [7] is -0.143 (inactive); in [8], -0.484; in test [9] it was 0.658; in [10] it was 0.368 (inactive); in test [11] it was 0.109; in test [12], 0.457 (inactive). For the same compound, the z-score in test [13] is -0.409 (inactive); in test [15], -0.151 (inactive); in test [16], -0.854 (inactive); in [17], 0.345 (inactive); in test [18] it was 0.209 (inactive); in test [19], 0.0738. Besides, the composite z-score was -0.559 (inactive) in test [14] and -0.261 in test [20].
Take `CC(C)=NO[C@@H](C)c1cn([C@H](CO)Cc2ccccc2)nn1`: the z-score was 0.308 in [1]; 0.343 in test [2]; 1.17 in test [3]; 0.182 in [4]; -0.428 in test [5]; 0.614 in test [6]. Also, the z-score in [7] is 0.0209 (inactive); in test [8] it was 0.386; in test [9], 0.514; in [10], -1.35 (inactive); in [11] it was -1.27; in [12] it was -1.16 (inactive). The z-score in test [13] was -0.597 (inactive); in [15], 0.0889 (inactive); in [16] it was -2.2 (inactive); in test [17], 0.0116 (inactive); in test [18] it was -1.77 (inactive); in [19], -1.18. Moreover, the composite z-score was -1.44 (inactive) in test [14] and 0.314 in test [20].
